# Reference: PubChem BioAssay AID629 (Emory University Molecular Libraries Screening Center, 2007)
# Among all 86,000 compounds or so, about 1,400 (1.6%) were called active. Only a selection was taken, and actives are over-represented in it overall. Values without a mark were called inactive. Cut-off read from the data, not from the text of the source: active = inhibition above about 50%; inactive = the rest.
# Molecular target: Estrogen receptor (Homo sapiens) (UniProt P03372)
# Experiment: blockers of SRC-1 peptide recruitment to ERα – biochemical, TR-FRET, ERα LBD, estradiol-bound, primary screen (AID 629);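 note: 0% = receptor plus peptide control and 100% = peptide only without receptor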
# Settings: TR-FRET ER-alpha LBD / SRC-1 peptide, at 25.6 µM, hits give high values
# Estrogen receptor (Homo sapiens), sequence (P03372 whole entry, looked up, the tested form may be a part): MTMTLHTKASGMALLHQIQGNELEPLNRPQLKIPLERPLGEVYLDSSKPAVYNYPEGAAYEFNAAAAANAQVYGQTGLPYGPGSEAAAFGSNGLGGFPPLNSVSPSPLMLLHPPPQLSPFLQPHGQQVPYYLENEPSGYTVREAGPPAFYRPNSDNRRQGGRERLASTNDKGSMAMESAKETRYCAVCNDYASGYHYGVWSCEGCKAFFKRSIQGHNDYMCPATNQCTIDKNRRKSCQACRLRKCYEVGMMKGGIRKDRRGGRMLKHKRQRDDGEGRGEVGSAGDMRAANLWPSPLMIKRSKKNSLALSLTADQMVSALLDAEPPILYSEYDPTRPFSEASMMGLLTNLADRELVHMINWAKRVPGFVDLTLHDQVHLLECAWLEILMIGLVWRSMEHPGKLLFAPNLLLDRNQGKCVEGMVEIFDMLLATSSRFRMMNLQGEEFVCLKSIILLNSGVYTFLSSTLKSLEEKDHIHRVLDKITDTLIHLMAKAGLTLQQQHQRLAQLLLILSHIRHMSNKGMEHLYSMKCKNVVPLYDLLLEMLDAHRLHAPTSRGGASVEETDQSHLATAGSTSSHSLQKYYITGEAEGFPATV
row,Compound,inhibition
1,O=C(Nc1nc(-c2ccncc2)cs1)C1COc2ccccc2O1 (centres undefined),1.84%
2,O=C(c1cn(-c2ccccc2)nc1-c1cccnc1)N1CCCCC1,93.3% [fluorescence artefact?] (active)
3,CCOC(=O)/C=c1\s/c(=C\c2ccccc2OC)c(=O)n1CC(=O)N1CCOCC1,-4.48%
4,COC(=O)c1[nH]c2ccccc2c1NC(=O)CN1CCCc2ccccc21,66.9% [fluorescence artefact?] (active)
5,CCN(CC)C(=O)CN(c1cccc(OC)c1)S(=O)(=O)c1ccc(C)cc1,0.16%
6,Cc1ccc(NC(=O)CSCC(=O)N2CCOCC2)cc1,-2.74%
7,Cc1cccc(-c2nc3c(c(SCC(=O)N4CCOCC4)n2)CCCC3)c1,-17.1%
8,O=C(CN1CCCCCC1)N1c2ccccc2Sc2ccc(C(F)(F)F)cc21,-9.51%
9,Cc1nc(N2CCN(c3ncccn3)CC2)c2oc3ccccc3c2n1,54.3% [fluorescence artefact?] (active)
10,Fc1ccc(-c2ccc(-c3nn4c(-c5ccco5)nnc4s3)o2)cc1,69.7% [fluorescence artefact?] (active)
11,Cc1cc(C)c2cc(CN(Cc3nnnn3Cc3ccc(F)cc3)C3CCCC3)c(=O)[nH]c2c1,7.55%
12,O=c1c2ccccc2nc(CSc2nnnn2-c2ccccc2)n1-c1ccccc1,70% [fluorescence artefact?] (active)
13,COc1ccc2[nH]c(=O)c(-c3noc(-c4ccc(F)cc4)n3)cc2c1,72.5% [fluorescence artefact?] (active)
14,COc1ccc(C2CC(c3cccs3)=Nc3ccccc3S2)cc1OC (centres undefined),15.7%
15,Cc1ccc(/C=N/NC(=O)C2=NNC(c3ccccc3)(c3ccccc3)C2)c(O)c1,21.9%
16,Cc1cc(N2CCN(S(=O)(=O)c3ccc(C)c(C)c3)CC2)c2ccccc2n1,16.1%
17,Clc1ccc(COn2c(-c3ccc(Cl)cc3Cl)nc3ncccc32)cc1,27.7%

row,Compound,inhibition
1,COc1ccc(-c2nnc(SCC(=O)c3ccc4c(c3)OCCO4)o2)cc1,22.7%
2,CC(=O)C1=C(C)NC(=O)NC1c1cc(Br)ccc1OCC#N (centres undefined),-10.9%
3,COc1ccc(-c2nn3c(-c4ccccc4)nnc3s2)cc1OC,3.83%
4,COc1cc(OC)c(C(=O)NC2CCCCCC2)cc1OC,-10.8%
5,CCCCCCc1cc2cc(-c3nnc(-c4cccc(OC)c4)o3)c(=O)oc2cc1O,-2.99%
6,CC(C)(C)c1ccc(OC2=CS(=O)(=O)c3ccccc32)cc1,-1.62%
7,O=c1c2ccccc2nnn1CSc1nnnn1-c1ccccc1,-0.34%
8,COc1ccc(OC)c(NC(=O)c2cnn(-c3ccccc3Cl)c2NC(=O)c2ccco2)c1,-3.16%
9,Cc1cccc(NC(=O)CSc2nnc(-c3ccco3)o2)c1,-9.42%
10,COC(=O)c1cnn2c(C(F)(F)F)cc(-c3ccco3)nc12,62.1% (active)
11,Oc1ccc(-c2onc3ccc(Cl)cc23)cc1,2.22%
12,c1ccc(-c2nc(NCc3ccco3)c3ccccc3n2)cc1,2.5%
13,CC(C)(C)n1nnnc1C(c1ccc(Cl)cc1)N1CCSCC1 (centres undefined),-5.89%
14,CCOC(=O)c1ccccc1NS(=O)(=O)c1ccc(OC)cc1,-11.3%
15,Cc1nc(NC(=O)C2CCCCC2)sc1C,0.45%
16,Cc1nc(C)c(C(=O)Nc2ccc(C)c(F)c2)o1,13.3%
17,COc1cc2c(cc1NC(=O)CN1CCN(S(=O)(=O)c3ccc(F)cc3)CC1)oc1ccccc12,14.2%
